Screening data from PubChem BioAssay.
Sampled rows, rich in hits. Any-hit rate of the full collection: about 7.4%.
ELG1 genotox – qHTS screen for small molecules that induce genotoxicity in human embryonic kidney (HEK293T) cells expressing luciferase-tagged ELG1; Potency, µM (series often up to 46 µM), for the others: top-dose activity change, positive = activation, hits mostly activators; HEK293T ELG1-luciferase reporter, luminescence, 16 h; AID 504466, 2011; 330,000 tested, 1.3% active; further: % of control where 0% means no effect; nearly all actives have a fitted effect of over 60% in size
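DMSO vehicle served as control against compound-treated ELG1-luciferase HEK293T cells; exposure lasted 16 hr at 37 °C and 5% CO2, followed by ONE-Glo luminescence detection after 30 min.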
Rab9 prom act – qHTS Assay for Rab9 Promoter Activators | Huh7 Rab9 promoter-luciferase reporter, luminescence, 24 h | Potency, µM (top dose mostly 9.22 µM), for inactives: at the top dose activation, negative = inhibition, actives largely listed as activators | 320,000 tested, 2.8% active; further: % of control where 0% means no effect; nearly all actives have a fitted effect of over 60% in size
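Steps: seed 1500 Huh7 Rab9-luc cells per well, rest 2 h at 37 °C; add compound in DMSO; incubate 24 h; add luciferase reagent, 10 min ambient; read luminescence.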
SMN2 splice enh – qHTS Assay for Enhancers of SMN2 Splice Variant Expression; HEK293 SMN2-luciferase splicing reporter, luminescence, 30-36 h; 210,000 tested, 2.8% active; Potency, µM (titrated, usually from 46.1 µM), for inactives: at the top dose activity change, positive = activation, usual class: activators; further: % of control where 0% means no effect; nearly all actives have a fitted effect of over 55% in size
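qHTS luciferase splicing reporter: luminescence rises when SMN2 exon 7 is included in transfected HEK293 cells. Compound exposure lasted 30-36 h at 37C, with 4.5 mM final sodium butyrate as control, followed by a ONE-Glo read.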
Luc counter – Counterscreen for Luciferase (Kinase-Glo TM) Inhibition. 200,000 tested, 0.28% active. Kinase-Glo luciferase, ATP luminescence, 8 min. Luciferin 4-monooxygenase (Photuris pensylvanica), Q27757. Potency, µM (series often up to 38.3 µM), for the others: top-dose activity change, negative = inhibition, actives largely listed as inhibitors; further: on the % scale 0 is the no-effect control and ±100 the full control effect; nearly all actives have a fitted effect of over 60% in size
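Kinase-Glo luciferase light output from ATP and luciferin was measured with 10 uM ATP, within the enzyme's linear range. Buffer: 50 mM imidazole pH 7.2, 50 mM KCl, 7 mM MgCl2, 0.01% Tween 20, 0.05% BSA; luminescence read after 8 min at ambient temperature.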
FLuc counter – qHTS profiling assay for firefly luciferase inhibitor/activator using purifed enzyme and Km concentrations of substrates (counterscreen for miR-21 project). Luciferin 4-monooxygenase (Photinus pyralis), P08659. purified FLuc, Km substrates, luminescence inhibition. Potency, µM (series often up to 57.5 µM), inactives show at the top dose activity change, negative = inhibition, actives largely listed as inhibitors. 360,000 tested, 6.9% active. AID 588342, 2011;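 further: plate controls were vehicle for no effect and reference inhibitor for full effect; nearly all actives have a fitted effect of over 55% in size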
Target sequence (P08659 whole entry, looked up): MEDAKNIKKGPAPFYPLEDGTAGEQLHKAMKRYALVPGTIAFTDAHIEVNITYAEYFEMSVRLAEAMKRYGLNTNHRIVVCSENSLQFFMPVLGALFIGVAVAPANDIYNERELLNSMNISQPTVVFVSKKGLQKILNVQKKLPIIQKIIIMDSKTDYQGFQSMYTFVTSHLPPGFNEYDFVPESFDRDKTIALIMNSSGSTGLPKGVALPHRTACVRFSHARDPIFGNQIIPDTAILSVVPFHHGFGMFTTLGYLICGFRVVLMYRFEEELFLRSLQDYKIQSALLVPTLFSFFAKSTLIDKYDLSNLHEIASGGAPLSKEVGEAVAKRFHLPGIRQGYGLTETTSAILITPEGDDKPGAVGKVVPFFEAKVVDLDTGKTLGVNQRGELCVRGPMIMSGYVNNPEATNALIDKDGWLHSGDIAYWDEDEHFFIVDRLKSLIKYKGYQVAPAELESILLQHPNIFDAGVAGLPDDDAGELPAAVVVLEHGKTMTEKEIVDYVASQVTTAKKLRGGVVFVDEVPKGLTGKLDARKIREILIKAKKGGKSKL
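Biochemical qHTS of compounds, final roughly 60 µM downward over six points, against 10 nM purified firefly luciferase using Km concentrations of substrates (10 uM D-luciferin, 10 uM ATP) in Tris acetate pH 7.5 buffer; luminescence output.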
NPC1 prom act – qHTS Assay for NPC1 Promoter Activators; Huh7 NPC1 promoter luciferase reporter, 24 h; Potency, µM (doses to about 9.22 µM), inactives show top-dose activation, hits mostly activators; 320,000 tested, 2.4% active; AID 485313, 2010; further: % of control where 0% means no effect; nearly all actives have a fitted effect of over 60% in size
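Stable NPC1-promoter luciferase Huh7 line; cpd (DMSO) 24 h, 37 °C, 5% CO2; Amplite luciferase reagent 10 min RT; luminescence readout. qHTS format.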
* marks the source's active call; other numbers are inactive results; ? = inconclusive; nt = not tested or not shown; [ ] = dose if it differs, or a comment. The call rests on the fitted dose curve; in most records, active means well fitted curve in the direction sought with a large enough effect; inconclusive means small, poorly fitted or top-dose-only effect, or another doubt; inactive means no such curve, though single readings can be large; an effect the other way counts as inactive or inconclusive. Potency means the concentration at half of the fitted maximal effect.

SMILES | ELG1 genotox | Rab9 prom act | SMN2 splice enh | Luc counter | FLuc counter | NPC1 prom act
Cc1cc(C)cc(OC(=O)c2cc(-c3ccc4c(c3)OCCO4)on2)c1 | nt | nt | nt | nt | -28.7% | nt
Cc1nn(-c2ccccc2)c(C)c1-c1ccccc1O | 4.6% | -2.9% | nt | nt | -17.0% | 4.3%
CN1CCN(c2ccc(-c3ccnn3C(=O)Nc3cccc(C(F)(F)F)c3)cc2)CC1 | ? | 22.6%[1.84 µM] | 12.6µM* | -3.3% | 21.3µM* | 3.55µM*
O=C(CSc1ccc(-c2cccs2)nn1)Nc1cccc(F)c1 | nt | nt | nt | nt | 23.9µM* | nt
COc1cc(C(=O)Nc2ccccn2)cc(OC)c1OC | 8.3% | 2.0% | 6.6% | 0.2% | -0.7% | -3.6%
CCCOc1ccc(C(=O)CCNc2cccc(Cl)c2)cc1 | 10.0% | 25.0% | -16.3% | -1.2% | -10.3% | 17.3%
COc1ccc(NC(=O)CN2C(=O)COc3ccc(C)cc32)cc1 | 0.3% | -0.7% | nt | nt | 2.6% | -0.5%
O=C(NC1CC(=O)N(c2ccc(Cl)cc2)C1)C1CC1 (configuration not stated) | 0.1% | -4.1% | nt | nt | -1.9% | -0.4%
O=C(O)c1ccccc1NC(=O)c1ccccc1Nc1ccccc1 | -6.6% | -2.6% | nt | nt | 16.9µM* | 4.7%
Cc1cccc(C2=N/C(=C\c3cccs3)C(=O)O2)c1 | 3.4% | 2.1% | 1.3% | 0.6% | 2.13µM* | -1.5%
Cc1ccc(CNC(=O)CCCCCn2c(=O)c3sccc3n(CC(=O)C(C)(C)C)c2=O)cc1 | nt | nt | 0.7% | nt | ? | nt
CCN(CC)S(=O)(=O)c1ccc(N2CCOCC2)c(NC(=O)c2[nH]c(C)c(C(C)=O)c2C)c1 | 10.3µM* | nt | nt | nt | nt | nt
COc1ccc(OCC(=O)N/N=C2\CCc3ccccc32)cc1 | ? | 6.7% | -4.7% | -5.2% | 19µM* | 1.6%
COc1cccc(-c2cc(=O)c3ccccc3o2)c1N | nt | 2.06µM* | 11.2µM* | -9.3% | nt | 2.31µM*
CCc1ccc(C(=O)Cn2ncc(Cl)c(Cl)c2=O)cc1 | 12.1% | -8.4% | nt | -1.8% | 7.57µM* | -14.3%
Cc1ccccc1Nc1nc(N)nc(CSc2ccc(F)cc2)n1 | 8.2µM* | 3.16µM* | nt | nt | 10.7µM* | 2.51µM*
CC(C)C[C@@H](CSc1ccccc1)N1CCN(CC(C)C)CCC1=O | ? | ? | nt | nt | 15.1µM* | ?
COc1cccc(NC(=O)/C(C#N)=C\c2cn(Cc3ccc(Cl)cc3)c3ccccc23)c1 | nt | nt | -49.0% | nt | -1.6% | nt
COc1ccc(/C=C/C(=O)Oc2cccc(/C=N/NC(=O)c3cccc(F)c3)c2)cc1 | ? | 2.82µM* | 11.2µM* | -3.4% | 2.39µM* | 3.55µM*
Cc1cc2ncn(C(=O)c3ccc(F)cc3)c2cc1C | 1.8% | -3.8% | nt | nt | 13.5µM* | 2.3%
COc1ccc(SCCN2CC[C@@H](C)CCC2=O)cc1 | 6.9% | 17.9% | nt | nt | ? | 15.2%
Clc1ccc(OCc2nnc(-c3ccccc3Br)o2)cc1 | 7.4% | 12.7% | 1.8% | -4.9% | ? | 10.0%
CNC(=O)c1ccsc1NC(=O)c1ccc2c(c1)CCCC2 | 17.2% | 11.9% | 11.2µM* | -14.5% | 0.953µM* | -2.8%
CCOc1ccc(N(CC(=O)NCc2ccco2)C(=O)CCC(=O)Nc2ccccn2)cc1 | -1.8% | -2.9% | nt | nt | 0.3% | 5.7%
Cc1cc(C(=O)COC(=O)CC2Sc3ccccc3NC2=O)c(C)n1-c1ccccc1 (configuration not stated) | 8.1% | 18.0% | -8.7% | 1.2% | 6.01µM* | 14.6%
O=C(CNC(=O)c1ccccc1)c1ccccc1 | ? | 0.447µM* | nt | nt | 6.75µM* | 0.708µM*
